The results in this text go back to paper PMC7862700, “An all-to-all approach to the identification of sequence-specific readers for epigenetic DNA modifications on cytosine”.

Common to all, as to assay: DAPPL (digital affinity profiling via proximity ligation, sequencing); 10 mM Tris-HCl pH 7.5, 50 mM NaCl, 1 mM DTT, 4% glycerol, room temperature, 30 min; GST-TFs on glutathione beads, 16-mer random dsDNA library, 0.1% formaldehyde crosslink after washing; high values mean tight binding
Conditions in all cases: protein: recombinant; tags: N-terminal GST; dsDNA, one strand shown

Experiment [1] deals with T1, ERF (Homo sapiens, UniProt P50548 1-548).
T1 sequence: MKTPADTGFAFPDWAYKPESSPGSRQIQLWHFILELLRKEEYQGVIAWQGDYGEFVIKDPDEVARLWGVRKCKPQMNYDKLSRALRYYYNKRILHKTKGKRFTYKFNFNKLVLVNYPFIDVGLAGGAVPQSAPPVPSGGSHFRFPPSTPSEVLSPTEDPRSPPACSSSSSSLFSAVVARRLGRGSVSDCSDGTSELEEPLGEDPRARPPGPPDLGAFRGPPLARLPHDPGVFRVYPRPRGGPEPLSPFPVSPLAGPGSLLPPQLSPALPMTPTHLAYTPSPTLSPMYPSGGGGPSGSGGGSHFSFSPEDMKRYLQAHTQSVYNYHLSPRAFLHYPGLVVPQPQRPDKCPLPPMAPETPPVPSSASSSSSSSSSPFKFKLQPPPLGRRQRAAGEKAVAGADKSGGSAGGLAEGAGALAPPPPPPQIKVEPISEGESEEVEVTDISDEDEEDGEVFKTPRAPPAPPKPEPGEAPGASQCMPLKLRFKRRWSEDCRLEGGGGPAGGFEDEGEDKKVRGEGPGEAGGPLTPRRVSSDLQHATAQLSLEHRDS
An outline of the steps: (§1)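 A tag-only sample was pooled with DNA-barcoded human transcription factors that had been expressed in yeast as GST fusions and captured on glutathione beads. The pools were incubated for 30 min at room temperature with 200 nmole of a random double-stranded 16-mer DNA library in Tris/NaCl/DTT/glycerol buffer, then washed, crosslinked with 0.1% formaldehyde, proximity-ligated (BsaI/T4 ligase, 1 h, 37 °C), PCR-amplified and sequenced on an Illumina NextSeq500. Binding signal is each hexamer's read frequency for a factor divided by its frequency for the tag-only sample.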

The target in experiment [2] is T2, ETV3L (Homo sapiens, UniProt Q6ZN32 1-361).
T2 sequence: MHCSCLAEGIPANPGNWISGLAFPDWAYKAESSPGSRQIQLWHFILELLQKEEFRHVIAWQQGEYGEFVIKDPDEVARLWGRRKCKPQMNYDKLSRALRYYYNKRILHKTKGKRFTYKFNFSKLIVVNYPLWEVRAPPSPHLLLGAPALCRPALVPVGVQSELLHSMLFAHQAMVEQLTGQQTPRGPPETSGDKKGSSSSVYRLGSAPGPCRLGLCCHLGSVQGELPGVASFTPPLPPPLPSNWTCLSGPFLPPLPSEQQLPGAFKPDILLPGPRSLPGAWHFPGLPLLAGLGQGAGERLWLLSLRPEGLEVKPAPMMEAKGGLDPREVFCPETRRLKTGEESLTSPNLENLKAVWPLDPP
An outline of the steps:
as §1

For experiment [3], the target named is T3, ETS2 (Homo sapiens, UniProt P15036 1-469).
T3 sequence: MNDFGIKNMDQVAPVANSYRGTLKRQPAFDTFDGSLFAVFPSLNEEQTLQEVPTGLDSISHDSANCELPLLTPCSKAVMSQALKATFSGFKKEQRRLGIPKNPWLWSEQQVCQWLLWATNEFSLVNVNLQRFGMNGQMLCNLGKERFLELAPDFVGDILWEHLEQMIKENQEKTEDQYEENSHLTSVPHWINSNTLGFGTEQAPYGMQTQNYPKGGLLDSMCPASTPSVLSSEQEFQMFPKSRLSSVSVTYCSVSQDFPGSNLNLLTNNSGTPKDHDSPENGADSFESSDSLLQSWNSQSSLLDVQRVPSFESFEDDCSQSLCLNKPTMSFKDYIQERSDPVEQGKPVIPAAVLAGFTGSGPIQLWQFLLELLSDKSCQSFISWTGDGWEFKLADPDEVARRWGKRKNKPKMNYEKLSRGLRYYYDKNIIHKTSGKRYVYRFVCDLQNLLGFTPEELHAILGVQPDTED
An outline of the steps: as §1

The target in experiment [4] is T4, SPDEF (Homo sapiens, UniProt O95238 1-335).
T4 sequence: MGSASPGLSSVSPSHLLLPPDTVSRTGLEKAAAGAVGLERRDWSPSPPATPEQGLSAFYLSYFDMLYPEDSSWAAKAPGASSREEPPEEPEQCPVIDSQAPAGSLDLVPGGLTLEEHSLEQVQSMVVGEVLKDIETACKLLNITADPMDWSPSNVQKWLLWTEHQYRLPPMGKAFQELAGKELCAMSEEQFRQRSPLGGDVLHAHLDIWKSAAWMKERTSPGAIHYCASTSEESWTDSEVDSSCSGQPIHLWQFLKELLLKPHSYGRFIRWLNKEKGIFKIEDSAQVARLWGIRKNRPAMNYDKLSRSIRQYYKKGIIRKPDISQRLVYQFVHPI
An outline of the steps: as §1

Experiment [5] deals with T5, ETV7 (Homo sapiens, UniProt Q9Y603 1-341).
T5 sequence: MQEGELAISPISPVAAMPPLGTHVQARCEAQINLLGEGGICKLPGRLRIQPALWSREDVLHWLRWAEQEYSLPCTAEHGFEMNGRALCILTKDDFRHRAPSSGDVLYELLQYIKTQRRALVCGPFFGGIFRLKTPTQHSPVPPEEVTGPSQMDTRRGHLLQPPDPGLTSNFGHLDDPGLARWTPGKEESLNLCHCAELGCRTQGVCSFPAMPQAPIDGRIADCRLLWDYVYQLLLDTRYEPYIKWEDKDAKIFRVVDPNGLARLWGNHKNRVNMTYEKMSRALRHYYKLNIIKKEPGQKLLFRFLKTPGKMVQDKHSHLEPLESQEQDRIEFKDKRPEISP
An outline of the steps:
as §1

For experiment [6], the target named is T6, ELF5 (Homo sapiens, UniProt Q9UKW6-2 1-255).
T6 sequence: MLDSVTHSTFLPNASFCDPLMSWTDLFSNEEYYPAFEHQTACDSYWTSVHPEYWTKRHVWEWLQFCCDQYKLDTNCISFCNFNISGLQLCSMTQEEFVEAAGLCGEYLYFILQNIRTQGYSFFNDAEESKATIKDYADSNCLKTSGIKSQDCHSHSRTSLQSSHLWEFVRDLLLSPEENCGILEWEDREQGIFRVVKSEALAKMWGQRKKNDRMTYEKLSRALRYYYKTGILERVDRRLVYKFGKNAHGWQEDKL
An outline of the steps:
as §1

For experiment [7], the target named is T7, ETV3 (Homo sapiens, UniProt P41162-2 1-143).
T7 sequence: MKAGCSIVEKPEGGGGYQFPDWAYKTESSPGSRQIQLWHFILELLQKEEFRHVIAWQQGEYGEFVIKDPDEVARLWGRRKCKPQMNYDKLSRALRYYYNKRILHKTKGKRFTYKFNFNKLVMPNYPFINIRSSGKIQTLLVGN
An outline of the steps: as §1

Experiment [8] has as its target ETV6 (Homo sapiens, UniProt P41212 1-452). An outline of the steps: as §1

Sequence of ETV6 (P41212 whole entry): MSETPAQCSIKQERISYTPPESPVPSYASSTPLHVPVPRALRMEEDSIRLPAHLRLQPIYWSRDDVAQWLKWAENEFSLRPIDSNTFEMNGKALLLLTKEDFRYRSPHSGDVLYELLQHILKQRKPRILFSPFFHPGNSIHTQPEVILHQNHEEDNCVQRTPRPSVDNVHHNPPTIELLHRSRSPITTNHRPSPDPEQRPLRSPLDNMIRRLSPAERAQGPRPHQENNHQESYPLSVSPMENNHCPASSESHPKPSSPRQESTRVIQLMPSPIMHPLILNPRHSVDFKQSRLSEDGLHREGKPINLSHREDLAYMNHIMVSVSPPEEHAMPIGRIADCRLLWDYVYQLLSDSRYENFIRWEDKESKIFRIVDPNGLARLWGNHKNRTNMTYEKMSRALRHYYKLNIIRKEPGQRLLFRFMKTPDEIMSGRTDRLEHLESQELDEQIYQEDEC

For the sequence TGCACT, the binding signal is 1.28 fold enrichment (6-mer frequency, TF over GST control) in experiment [1]; 1.34 fold enrichment (6-mer frequency, TF over GST control) in experiment [2]; 1.32 fold enrichment (6-mer frequency, TF over GST control) in experiment [3]; 1.4 fold enrichment (6-mer frequency, TF over GST control) in experiment [4]; 1.42 fold enrichment (6-mer frequency, TF over GST control) in experiment [5]; 1.29 fold enrichment (6-mer frequency, TF over GST control) in experiment [6]. Moreover, the binding signal in experiment [7] is 1.35 fold enrichment (6-mer frequency, TF over GST control); in experiment [8] it was 1.41 fold enrichment (6-mer frequency, TF over GST control).
As for ACTGAC, the binding signal in experiment [1] was 1.18 fold enrichment (6-mer frequency, TF over GST control); in experiment [2] it was 1.19 fold enrichment (6-mer frequency, TF over GST control); in experiment [3] it was 1.32 fold enrichment (6-mer frequency, TF over GST control); in experiment [4], 1.18 fold enrichment (6-mer frequency, TF over GST control); in experiment [5], 1.26 fold enrichment (6-mer frequency, TF over GST control); in experiment [6], 1.21 fold enrichment (6-mer frequency, TF over GST control). The binding signal was 1.21 fold enrichment (6-mer frequency, TF over GST control) in experiment [7] and 1.19 fold enrichment (6-mer frequency, TF over GST control) in experiment [8].
For the sequence TGACGA, the binding signal in experiment [1] was 1.14 fold enrichment (6-mer frequency, TF over GST control); in experiment [2], 1.07 fold enrichment (6-mer frequency, TF over GST control); in experiment [3], 1.17 fold enrichment (6-mer frequency, TF over GST control); in experiment [4] it was 1 fold enrichment (6-mer frequency, TF over GST control); in experiment [5] it was 1.11 fold enrichment (6-mer frequency, TF over GST control); in experiment [6], 1.04 fold enrichment (6-mer frequency, TF over GST control). The binding signal in experiment [7] is 1.09 fold enrichment (6-mer frequency, TF over GST control); in experiment [8] it was 1.16 fold enrichment (6-mer frequency, TF over GST control).
Consider CACTTG, for which the binding signal in experiment [1] is 1.41 fold enrichment (6-mer frequency, TF over GST control); in experiment [2], 1.22 fold enrichment (6-mer frequency, TF over GST control); in experiment [3], 1.32 fold enrichment (6-mer frequency, TF over GST control); in experiment [4], 1.35 fold enrichment (6-mer frequency, TF over GST control); in experiment [5], 1.37 fold enrichment (6-mer frequency, TF over GST control); in experiment [6] it was 1.33 fold enrichment (6-mer frequency, TF over GST control). Moreover, the binding signal in experiment [7] was 1.39 fold enrichment (6-mer frequency, TF over GST control); in experiment [8], 1.31 fold enrichment (6-mer frequency, TF over GST control).
As to AAAGTT, the binding signal in experiment [1] was 1.08 fold enrichment (6-mer frequency, TF over GST control); in experiment [2] it was 1.13 fold enrichment (6-mer frequency, TF over GST control); in experiment [3], 1.09 fold enrichment (6-mer frequency, TF over GST control); in experiment [4], 1.01 fold enrichment (6-mer frequency, TF over GST control); in experiment [5], 1.15 fold enrichment (6-mer frequency, TF over GST control); in experiment [6], 1.08 fold enrichment (6-mer frequency, TF over GST control). Also, the binding signal in experiment [7] is 1.09 fold enrichment (6-mer frequency, TF over GST control); in experiment [8] it was 1.06 fold enrichment (6-mer frequency, TF over GST control).
For ATACTG, the binding signal in experiment [1] is 1.14 fold enrichment (6-mer frequency, TF over GST control); in experiment [2], 1.23 fold enrichment (6-mer frequency, TF over GST control); in experiment [3], 1.1 fold enrichment (6-mer frequency, TF over GST control); in experiment [4] it was 1.18 fold enrichment (6-mer frequency, TF over GST control); in experiment [5], 1.09 fold enrichment (6-mer frequency, TF over GST control); in experiment [6], 1.07 fold enrichment (6-mer frequency, TF over GST control). Besides, the binding signal in experiment [7] is 1.12 fold enrichment (6-mer frequency, TF over GST control); in experiment [8], 1.07 fold enrichment (6-mer frequency, TF over GST control).
